Experimental data: the supplement of paper PMC10849652
About 7,900 targets were measured; listed, in parts, are those with a hit and a random draw of the rest. About 0.6% of all pairs of compound and target were hits. Unmarked numbers belong to inactive results.

What was measured:
Assay in all cases: log2 fold change, soluble protein after heating vs DMSO (PISA); higher = thermal stabilisation; K562 cells, 10 uM, 30 min; active = over 0.2 and 3.5 SD of the protein, either way, in both replicates (recomputed)
saracatinib = compound: CN1CCN(CCOc2cc(OC3CCOCC3)c3c(Nc4c(Cl)ccc5c4OCO5)ncnc3c2)CC1 [saracatinib]
In short: (§1)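 Soluble protein was quantified by TMTpro 16plex LC-MS/MS after channel sums were equalised. It was obtained as the supernatant after 21,000xg for 90 min from pooled aliquots of K562 cells (2×10^6 cells/mL, 10 μM compound, 30 min) heated for 3 min across 48°C-58°C and extracted in PBS with 0.5% NP-40 at 4°C. Thermal stability values are relative to control samples and come from duplicates. They are given as log2 fold changes.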

sotrastaurin = compound: CN1CCN(c2nc(C3=C(c4c[nH]c5ccccc45)C(=O)NC3=O)c3ccccc3n2)CC1 [sotrastaurin]
In short: as §1

alvocidib = compound: CN1CC[C@H](c2c(O)cc(O)c3c(=O)cc(-c4ccccc4Cl)oc23)[C@H](O)C1 [alvocidib]
In short: as §1

Tubastatin A = compound: CN1CCc2c(c3ccccc3n2Cc2ccc(C(=O)NO)cc2)C1 [Tubastatin A]
In short: as §1

[1] = compound: CNC(=O)C1=CC=CC=C1NC2=NC(=NC=C2Cl)NC3=C(C=C(C=C3)N4CCOCC4)OC
In short: as §1

defactinib = compound: CNC(=O)c1ccc(Nc2ncc(C(F)(F)F)c(NCc3nccnc3N(C)S(C)(=O)=O)n2)cc1 [defactinib]
In short: as §1

rucaparib = compound: CNCc1ccc(-c2[nH]c3cc(F)cc4c3c2CCNC4=O)cc1 [rucaparib]
In short: as §1

[2] = compound: CNc1nc(-c2ccc3c(N)n[nH]c3c2)cc(N2C[C@@H](C(=O)NC3CCCCC3)CC[C@H]2C)n1
In short: as §1

encorafenib = compound: COC(=O)N[C@@H](C)CNc1nccc(-c2cn(C(C)C)nc2-c2cc(Cl)cc(NS(C)(=O)=O)c2F)n1 [encorafenib]
In short: as §1

[3] = compound: COC(=O)[C@H](CCSC)NC(=O)C1=C(C=C(C=C1)NC[C@H](CS)N)C2=CC=CC=C2
In short: as §1

[4] = compound: COC1=CC=C(C=C1)CN2C=CC3=C2C=C(C=C3)C(=O)NO
In short: as §1

filanesib = compound: CON(C)C(=O)N1N=C(c2cc(F)ccc2F)S[C@@]1(CCCN)c1ccccc1 [filanesib]
In short: as §1

zotarolimus = compound: CO[C@H]1C[C@@H]2CC[C@@H](C)[C@@](O)(O2)C(=O)C(=O)N2CCCC[C@H]2C(=O)O[C@H]([C@H](C)C[C@@H]2CC[C@H](n3cnnn3)[C@H](OC)C2)CC(=O)[C@H](C)/C=C(\C)[C@@H](O)[C@@H](OC)C(=O)[C@H](C)C[C@H](C)/C=C/C=C/C=C/1C [zotarolimus]
In short: as §1

idasanutlin = compound: COc1cc(C(=O)O)ccc1NC(=O)[C@@H]1N[C@@H](CC(C)(C)C)[C@](C#N)(c2ccc(Cl)cc2F)[C@H]1c1cccc(Cl)c1F [idasanutlin]
In short: as §1

alisertib = compound: COc1cc(Nc2ncc3c(n2)-c2ccc(Cl)cc2C(c2c(F)cccc2OC)=NC3)ccc1C(=O)O [alisertib]
In short: as §1

[5] = compound: COc1cc2nc(-c3cc(F)ccc3O)nc(N[C@@H]3CNC[C@H]3C(C)(C)O)c2cc1OC
In short: as §1

gefitinib = compound: COc1cc2ncnc(Nc3ccc(F)c(Cl)c3)c2cc1OCCCN1CCOCC1 [gefitinib]
In short: as §1

[6] = compound: COc1cccc2cc(-c3nc([C@H]4CC[C@H](C(=O)O)CC4)n4ncnc(N)c34)[nH]c12
In short: as §1

lapatinib = compound: CS(=O)(=O)CCNCc1ccc(-c2ccc3ncnc(Nc4ccc(OCc5cccc(F)c5)c(Cl)c4)c3c2)o1 [lapatinib]
In short: as §1

pictilisib = compound: CS(=O)(=O)N1CCN(Cc2cc3nc(-c4cccc5[nH]ncc45)nc(N4CCOCC4)c3s2)CC1 [pictilisib]
In short: as §1

Sequence of UniProt Q8N108 (Q8N108 whole entry, looked up): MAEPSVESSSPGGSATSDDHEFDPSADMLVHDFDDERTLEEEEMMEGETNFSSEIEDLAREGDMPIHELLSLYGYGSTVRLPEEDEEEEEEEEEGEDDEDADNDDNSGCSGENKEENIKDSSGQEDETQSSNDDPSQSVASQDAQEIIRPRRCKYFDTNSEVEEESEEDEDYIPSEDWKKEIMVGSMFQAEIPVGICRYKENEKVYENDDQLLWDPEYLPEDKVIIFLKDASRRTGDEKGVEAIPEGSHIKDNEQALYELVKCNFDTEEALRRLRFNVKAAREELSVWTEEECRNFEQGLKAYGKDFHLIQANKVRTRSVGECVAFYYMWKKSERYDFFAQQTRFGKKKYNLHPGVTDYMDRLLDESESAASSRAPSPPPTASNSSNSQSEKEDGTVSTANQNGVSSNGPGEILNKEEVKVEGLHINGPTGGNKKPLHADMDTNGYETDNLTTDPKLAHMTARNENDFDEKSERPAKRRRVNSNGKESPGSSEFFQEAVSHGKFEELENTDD
Sequence of UniProt Q9UBF1 (Q9UBF1 whole entry, looked up): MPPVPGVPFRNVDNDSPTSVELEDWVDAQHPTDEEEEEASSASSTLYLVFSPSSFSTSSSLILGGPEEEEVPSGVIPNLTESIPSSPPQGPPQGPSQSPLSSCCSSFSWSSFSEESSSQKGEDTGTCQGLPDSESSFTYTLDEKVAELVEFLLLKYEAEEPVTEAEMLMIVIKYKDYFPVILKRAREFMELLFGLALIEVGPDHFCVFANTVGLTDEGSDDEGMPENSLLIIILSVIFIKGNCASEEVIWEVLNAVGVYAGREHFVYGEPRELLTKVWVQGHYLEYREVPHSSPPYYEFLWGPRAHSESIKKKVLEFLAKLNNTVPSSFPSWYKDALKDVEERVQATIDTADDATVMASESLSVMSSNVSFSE
Sequence of UniProt Q9BPX6 (Q9BPX6 whole entry, looked up): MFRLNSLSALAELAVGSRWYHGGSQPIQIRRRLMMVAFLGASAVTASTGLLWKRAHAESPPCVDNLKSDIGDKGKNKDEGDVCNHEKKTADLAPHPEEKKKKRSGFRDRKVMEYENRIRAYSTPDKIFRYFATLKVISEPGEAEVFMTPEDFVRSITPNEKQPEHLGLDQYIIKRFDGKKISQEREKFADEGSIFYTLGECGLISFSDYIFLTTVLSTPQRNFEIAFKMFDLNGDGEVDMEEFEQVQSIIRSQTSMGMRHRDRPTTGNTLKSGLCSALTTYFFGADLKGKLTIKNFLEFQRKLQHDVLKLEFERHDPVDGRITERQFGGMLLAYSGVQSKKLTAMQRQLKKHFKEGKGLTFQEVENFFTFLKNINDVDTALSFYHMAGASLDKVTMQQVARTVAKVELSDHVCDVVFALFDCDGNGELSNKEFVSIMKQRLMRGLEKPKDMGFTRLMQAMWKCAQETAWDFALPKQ
Sequence of UniProt O15021 (O15021 whole entry, looked up): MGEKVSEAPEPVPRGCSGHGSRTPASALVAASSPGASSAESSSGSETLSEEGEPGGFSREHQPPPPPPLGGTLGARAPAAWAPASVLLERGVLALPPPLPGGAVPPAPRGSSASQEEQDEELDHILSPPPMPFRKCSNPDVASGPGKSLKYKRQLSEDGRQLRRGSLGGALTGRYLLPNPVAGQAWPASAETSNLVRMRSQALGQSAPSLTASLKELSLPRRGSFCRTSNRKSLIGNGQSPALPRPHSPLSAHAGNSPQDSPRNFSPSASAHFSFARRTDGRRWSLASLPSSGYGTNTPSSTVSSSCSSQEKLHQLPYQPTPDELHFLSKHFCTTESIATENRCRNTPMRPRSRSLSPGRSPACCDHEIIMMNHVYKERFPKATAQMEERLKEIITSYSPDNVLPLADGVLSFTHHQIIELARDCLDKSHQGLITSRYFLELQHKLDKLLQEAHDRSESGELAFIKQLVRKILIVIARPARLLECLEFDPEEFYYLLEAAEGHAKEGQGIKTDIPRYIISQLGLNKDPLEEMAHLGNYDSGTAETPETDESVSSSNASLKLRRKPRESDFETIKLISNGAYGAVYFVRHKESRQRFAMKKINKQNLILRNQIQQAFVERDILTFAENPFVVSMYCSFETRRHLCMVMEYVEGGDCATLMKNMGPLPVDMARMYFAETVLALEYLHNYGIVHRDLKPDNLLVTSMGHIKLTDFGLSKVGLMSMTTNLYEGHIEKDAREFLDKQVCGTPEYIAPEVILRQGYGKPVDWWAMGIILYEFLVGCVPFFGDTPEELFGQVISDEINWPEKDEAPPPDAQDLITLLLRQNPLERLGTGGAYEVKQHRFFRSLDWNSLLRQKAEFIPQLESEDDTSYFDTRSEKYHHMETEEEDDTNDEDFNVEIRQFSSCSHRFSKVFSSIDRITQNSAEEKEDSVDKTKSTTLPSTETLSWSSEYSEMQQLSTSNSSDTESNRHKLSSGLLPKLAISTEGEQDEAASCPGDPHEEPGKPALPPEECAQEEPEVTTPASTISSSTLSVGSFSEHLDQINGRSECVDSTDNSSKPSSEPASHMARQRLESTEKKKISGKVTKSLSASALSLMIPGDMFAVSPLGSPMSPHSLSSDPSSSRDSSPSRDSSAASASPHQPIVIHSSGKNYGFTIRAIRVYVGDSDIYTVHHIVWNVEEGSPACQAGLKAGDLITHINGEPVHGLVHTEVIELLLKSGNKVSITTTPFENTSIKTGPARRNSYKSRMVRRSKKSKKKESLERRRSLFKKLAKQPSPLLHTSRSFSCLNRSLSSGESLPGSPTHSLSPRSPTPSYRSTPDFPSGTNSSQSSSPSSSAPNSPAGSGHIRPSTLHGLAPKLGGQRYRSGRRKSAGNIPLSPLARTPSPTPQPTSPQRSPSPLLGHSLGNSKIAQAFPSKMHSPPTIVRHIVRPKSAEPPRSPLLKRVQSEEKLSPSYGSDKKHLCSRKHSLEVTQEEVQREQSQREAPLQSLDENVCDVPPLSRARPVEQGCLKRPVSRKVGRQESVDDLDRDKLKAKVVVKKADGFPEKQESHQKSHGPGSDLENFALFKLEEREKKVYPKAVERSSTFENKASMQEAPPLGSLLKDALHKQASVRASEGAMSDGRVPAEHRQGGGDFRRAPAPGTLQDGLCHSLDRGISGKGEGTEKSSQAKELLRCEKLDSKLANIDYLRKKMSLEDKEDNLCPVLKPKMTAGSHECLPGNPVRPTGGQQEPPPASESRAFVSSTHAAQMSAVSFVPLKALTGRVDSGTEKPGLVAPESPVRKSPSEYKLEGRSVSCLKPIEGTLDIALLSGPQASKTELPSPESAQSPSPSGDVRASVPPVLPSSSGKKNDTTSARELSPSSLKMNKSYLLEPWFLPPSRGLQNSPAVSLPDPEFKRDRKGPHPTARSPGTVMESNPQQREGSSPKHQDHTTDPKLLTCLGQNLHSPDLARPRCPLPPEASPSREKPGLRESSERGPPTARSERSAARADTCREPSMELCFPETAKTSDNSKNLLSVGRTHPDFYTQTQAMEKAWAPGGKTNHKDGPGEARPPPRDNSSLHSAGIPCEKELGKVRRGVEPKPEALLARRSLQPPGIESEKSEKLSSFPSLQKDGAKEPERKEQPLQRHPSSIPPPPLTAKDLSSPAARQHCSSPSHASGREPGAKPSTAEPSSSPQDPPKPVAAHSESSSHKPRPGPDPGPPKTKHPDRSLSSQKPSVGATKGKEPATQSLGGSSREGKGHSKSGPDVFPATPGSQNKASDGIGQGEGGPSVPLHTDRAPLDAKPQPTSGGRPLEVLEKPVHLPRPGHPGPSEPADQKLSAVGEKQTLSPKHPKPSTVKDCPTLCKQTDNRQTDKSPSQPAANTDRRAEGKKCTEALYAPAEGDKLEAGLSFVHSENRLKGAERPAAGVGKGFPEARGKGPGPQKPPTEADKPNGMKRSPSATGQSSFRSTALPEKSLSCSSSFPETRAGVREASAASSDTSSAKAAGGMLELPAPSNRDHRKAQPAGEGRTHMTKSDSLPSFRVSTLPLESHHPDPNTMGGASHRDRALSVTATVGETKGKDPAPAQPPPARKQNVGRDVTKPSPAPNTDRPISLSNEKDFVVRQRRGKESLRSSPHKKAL
Sequence of UniProt Q07820 (Q07820 whole entry, looked up): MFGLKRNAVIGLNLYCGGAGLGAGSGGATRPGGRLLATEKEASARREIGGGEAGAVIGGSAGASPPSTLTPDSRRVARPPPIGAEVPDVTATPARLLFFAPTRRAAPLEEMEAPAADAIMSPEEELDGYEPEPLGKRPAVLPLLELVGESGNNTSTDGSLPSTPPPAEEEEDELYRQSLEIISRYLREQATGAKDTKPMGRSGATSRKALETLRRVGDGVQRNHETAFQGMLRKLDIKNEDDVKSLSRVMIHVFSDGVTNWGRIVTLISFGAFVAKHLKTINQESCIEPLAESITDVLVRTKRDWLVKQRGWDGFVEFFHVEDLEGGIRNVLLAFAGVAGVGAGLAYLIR

Target | log2 fold change (saracatinib) | log2 fold change (sotrastaurin) | log2 fold change (alvocidib) | log2 fold change (Tubastatin A) | log2 fold change [1] | log2 fold change (defactinib) | log2 fold change (rucaparib) | log2 fold change [2] | log2 fold change (encorafenib) | log2 fold change [3] | log2 fold change [4] | log2 fold change (filanesib) | log2 fold change (zotarolimus) | log2 fold change (idasanutlin) | log2 fold change (alisertib) | log2 fold change [5] | log2 fold change (gefitinib) | log2 fold change [6] | log2 fold change (lapatinib) | log2 fold change (pictilisib)
KPNA6 (UniProt O60684) | -0.004 | -0.117 | -0.073 | 0.008 | 0.082 | -0.06 | 0.092 | -0.042 | 0.12 | -0.099 | 0.193 | 0.115 | 0.169 | -0.031 | -0.01 | 0.056 | 0.048 | -0.066 | -0.018 | -0.017
KIF1B isoform 4 (UniProt O60333) | -0.033 | -0.014 | -0.018 | 0.025 | 0.016 | -0.004 | -0.006 | -0.097 | 0.023 | -0.016 | 0.008 | -0.128 | 0.024 | -0.006 | -0.044 | -0.014 | -0.004 | -0.04 | 0.013 | 0.037
MAST4 (UniProt O15021) | 0.006 | -0.103 | -0.065 | 0.012 | -0.087 | -0.149 | -0.101 | -0.006 | 0.042 | -0.017 | -0.023 | -0.114 | 0.035 | -0.103 | -0.073 | -0.283 | -0.031 | 0.019 | 0.046 | -0.036
MFGE8 (UniProt Q08431) | -0.171 | -0.013 | 0.034 | 0.08 | 0.066 | 0.099 | -0.043 | -0.018 | 0.037 | -0.023 | -0.129 | 0.129 | -0.03 | 0.05 | -0.147 | 0.019 | 0.069 | -0.124 | 0.079 | 0.122
MCL1 (UniProt Q07820) | 0.011 | -0.114 | -0.056 | 0.268 | -0.022 | -0.015 | 0.029 | -0.063 | 0.004 | 0.047 | -0.092 | 0.029 | 0.093 | 0.145 | -0.12 | -0.442 (active) | -0.18 | 0.055 | -0.249 | -0.026
MAGEC2 (UniProt Q9UBF1) | 0.092 | -0.068 | -0.034 | -0.013 | 0.015 | -0.056 | -0.021 | -0.082 | 0.079 | 0.003 | 0.018 | -0.032 | 0.039 | -0.045 | -0.044 | 0.015 | -0.018 | -0.005 | -0.004 | 0.058
MICU1 isoform 3 (UniProt Q9BPX6) | -0.073 | 0 | 0.005 | -0.007 | -0.054 | 0.172 | 0.134 | -0.012 | 0.121 | -0.05 | -0.047 | -0.031 | -0.034 | 0.05 | -0.011 | -0.278 (active) | 0.02 | -0.056 | 0.019 | -0.038
MIER1 isoform 12 (UniProt Q8N108) | 0.026 | -0.024 | -0.079 | 0.297 (active) | -0.058 | -0.13 | -0.01 | -0.056 | -0.004 | 0.017 | -0.041 | -0.067 | -0.015 | -0.04 | -0.023 | -0.039 | -0.001 | 0.014 | 0.011 | -0.066
